These results are taken from PubChem BioAssay (NCI).

Among the test systems are RPMI-8226 leukemia; OVCAR-8 ovarian; OVCAR-5 ovarian; OVCAR-4 ovarian; SK-OV-3 ovarian; IGROV1 ovarian; OVCAR-3 ovarian; HS 578T breast; NCI/ADR-RES ovarian; T-47D breast; BT-549 breast; MDA-MB-435 melanoma; SW-620 colon; MCF7 breast; HCT-116 colon; HCC-2998 colon; KM12 colon.
Test in all cases: NCI-60 one-dose screen, 48 h (100 = growth as untreated, 0 = no growth, -100 = all killed)
Holding throughout (settings): 10 µM unless noted

The panel holds about 83,000 compounds, 20% with a hit somewhere; the sample as a whole holds those more often.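 Step 1: grow cells in 96-well plates. Step 2: add test compound at a single concentration. Step 3: incubate 48 h. Step 4: record percent growth.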 Unmarked numbers belong to inactive results. The source made the active and inactive calls. How the source made its calls: active means growth percent below 10; inactive means the rest.

`O=C1c2ccccc2C(=O)c2c1oc1c2c(=O)[nH]c2ccc(Cl)cc21`: the growth is 4.83% (active) with RPMI-8226 leukemia; -27.5% (active) in the test with OVCAR-8 ovarian; 52.7% in the test on OVCAR-5 ovarian; -42% (active) in the test with OVCAR-4 ovarian; 1.64% (active) in the test on SK-OV-3 ovarian; -3.63% (active) in the test with IGROV1 ovarian. The growth in the test with OVCAR-3 ovarian was -68.4% (active); in the test with HS 578T breast, -7.55% (active); with NCI/ADR-RES ovarian, 22.3%; in the test with T-47D breast it was -58.1% (active); with BT-549 breast, 38%; in the test on MDA-MB-435 melanoma it was 10.2%. The growth in the test on SW-620 colon was -53% (active); with MCF7 breast it was 0.704% (active); in the test with HCT-116 colon, -12.2% (active); with HCC-2998 colon, 65.1%; with KM12 colon, 0.119% (active).

Consider `Cn1nc(C(F)(F)F)c(-c2cc(C(F)(F)F)cc(C(F)(F)F)c2)c1-c1ccc(OCc2ccc(Cl)cc2)cc1O`, for which the growth was -14.5% (active) in the test on RPMI-8226 leukemia; 8.36% (active) in the test with OVCAR-8 ovarian; 29.1% with OVCAR-5 ovarian; 20.7% with OVCAR-4 ovarian; -13.5% (active) with SK-OV-3 ovarian; 31.4% in the test with IGROV1 ovarian. The growth was 7.02% (active) in the test with OVCAR-3 ovarian; 4.39% (active) in the test with HS 578T breast; 1.98% (active) with NCI/ADR-RES ovarian; -11.6% (active) in the test on T-47D breast; 2.72% (active) in the test on BT-549 breast; 11.4% in the test on MDA-MB-435 melanoma. Moreover, the growth in the test on SW-620 colon was 13.1%; in the test with MCF7 breast, 3.01% (active); in the test with HCT-116 colon it was 3.65% (active); in the test on HCC-2998 colon it was 5.78% (active); with KM12 colon, 5.04% (active).

Take `COc1cc(C2=NN(C(C)=O)C(c3cccc(Nc4ccnc5cc(C(F)(F)F)ccc45)c3)C2)cc(OC)c1OC` (stereo not given): the growth was 20.8% in the test with RPMI-8226 leukemia; 56.1% in the test with OVCAR-8 ovarian; 82.7% in the test on OVCAR-5 ovarian; 52% in the test on OVCAR-4 ovarian; 69.3% in the test with SK-OV-3 ovarian; 62.4% in the test on IGROV1 ovarian. Further, the growth in the test on OVCAR-3 ovarian is 61.2%; in the test with HS 578T breast, 76.6%; with NCI/ADR-RES ovarian it was 53%; in the test with T-47D breast it was 40.2%; with BT-549 breast it was 46.2%; in the test with MDA-MB-435 melanoma it was 56.6%. The growth is 66.1% in the test on SW-620 colon; 37.9% with MCF7 breast; 48.4% in the test on HCT-116 colon; 72.2% in the test on HCC-2998 colon; 64.8% in the test on KM12 colon.

Take `O=C1NN(c2ccccc2)C(c2ccc(Cl)cc2)N2CCC[C@H]12` (stereo not given in full): the growth in the test with RPMI-8226 leukemia was 102%; in the test with OVCAR-8 ovarian, 98.1%; with OVCAR-5 ovarian, 103%; in the test with OVCAR-4 ovarian it was 95.7%; in the test with SK-OV-3 ovarian it was 107%; in the test with IGROV1 ovarian, 98.6%. In addition, the growth with OVCAR-3 ovarian is 93.4%; in the test on HS 578T breast it was 91.6%; in the test with NCI/ADR-RES ovarian it was 93.1%; with T-47D breast, 100%; in the test on BT-549 breast, 117%; with MDA-MB-435 melanoma, 99.2%. The growth in the test on SW-620 colon is 87.3%; with MCF7 breast it was 79.9%; in the test with HCT-116 colon it was 99.7%; in the test on HCC-2998 colon, 88.1%; in the test on KM12 colon, 94.9%.

As to `O=C1C(=O)c2c(nc3ccc(Br)cn23)-c2ccccc21`, the growth is -47.6% (active) in the test on RPMI-8226 leukemia; -90.7% (active) in the test on OVCAR-8 ovarian; -76.9% (active) with OVCAR-5 ovarian; -95.1% (active) in the test on OVCAR-4 ovarian; -97.6% (active) in the test with SK-OV-3 ovarian; -51.5% (active) with IGROV1 ovarian. In addition, the growth in the test on OVCAR-3 ovarian was -51.4% (active); in the test on HS 578T breast it was -52.2% (active); with NCI/ADR-RES ovarian it was -31.4% (active); in the test on T-47D breast, -59.8% (active); with BT-549 breast it was -86.8% (active); in the test on MDA-MB-435 melanoma, -94% (active). The growth in the test with SW-620 colon is -79.6% (active); in the test on MCF7 breast it was -54.1% (active); with HCT-116 colon it was -88.9% (active); in the test on HCC-2998 colon, -82.5% (active); in the test with KM12 colon it was -41.5% (active).

Turning to `N#Cc1c(-c2ccc(F)cc2)nc(N/N=C/c2cccc(O)c2)nc1N1CCOCC1`, the growth is 41.3% with RPMI-8226 leukemia; 69.7% in the test on OVCAR-8 ovarian; 108% in the test on OVCAR-5 ovarian; 79.7% in the test on OVCAR-4 ovarian; 93.9% in the test on SK-OV-3 ovarian; 61.4% in the test on IGROV1 ovarian. Also, the growth with OVCAR-3 ovarian was 78.6%; in the test on HS 578T breast, 84.4%; in the test with NCI/ADR-RES ovarian it was 72.8%; in the test on T-47D breast, 89.2%; in the test on BT-549 breast, 93.4%; with MDA-MB-435 melanoma, 93.4%. In addition, the growth in the test on SW-620 colon is 73.7%; in the test with MCF7 breast, 72.4%; in the test with HCT-116 colon, 71%; in the test on HCC-2998 colon it was 95.1%; with KM12 colon, 86%.

In the case of `COc1ccc2c(c1)C1(C(=O)N2)C(C#N)=C(c2ccccc2)Nc2c1c(-c1ccccc1)nn2-c1ccccc1` (stereo not given), the growth is 67.6% in the test on RPMI-8226 leukemia; -10.9% (active) in the test with OVCAR-8 ovarian; 83.1% in the test on OVCAR-5 ovarian; -1.01% (active) in the test on OVCAR-4 ovarian; 78.8% in the test with SK-OV-3 ovarian; 49.6% in the test on IGROV1 ovarian. In addition, the growth is -69.2% (active) in the test with OVCAR-3 ovarian; 40% in the test on HS 578T breast; 92.7% in the test on NCI/ADR-RES ovarian; 63.4% in the test on T-47D breast; 84.5% in the test on BT-549 breast; 55.3% with MDA-MB-435 melanoma. Moreover, the growth in the test with SW-620 colon is 8.54% (active); with MCF7 breast, 18.1%; in the test with HCC-2998 colon, 58.1%; in the test with KM12 colon, 39.7%.

For `C(=C\c1cn(-c2ccccc2)nc1-c1ccccc1)/c1nnc(-c2c[nH]c3ccccc23)o1`, the growth with RPMI-8226 leukemia was 40.8%; in the test on OVCAR-8 ovarian, 35.2%; with OVCAR-5 ovarian, 93.3%; in the test with OVCAR-4 ovarian, 47.9%; with SK-OV-3 ovarian it was 91.8%; in the test with IGROV1 ovarian, 59.2%. Also, the growth is 20.9% with OVCAR-3 ovarian; 44.7% in the test on HS 578T breast; 51.8% in the test on NCI/ADR-RES ovarian; 55.5% in the test on T-47D breast; 81% with BT-549 breast; 49% in the test on MDA-MB-435 melanoma. The growth is 45.8% in the test with SW-620 colon; 34.3% in the test on MCF7 breast; 24.7% in the test with HCT-116 colon; 97.3% in the test with HCC-2998 colon; 37.9% with KM12 colon.
